Screens (PubChem)
D2 PAM-1 = Beta-Arrestin HTS for Positive Allosteric Modulators of the Human D2 Dopamine Receptor: Potentiators; AID 624464, 2012; DiscoveRx D2 beta-arrestin cells, luminescence, 90 min; 100% = 57 uM dopamine signal; potentiation, % (no concentration beside the values); D(2) dopamine receptor (Homo sapiens), P14416; 360,000 compounds, 0.23% hits; in the data active means potentiation above about 50%; inconclusive means mostly about 30% to 49%
Target sequence (P14416 whole entry, looked up): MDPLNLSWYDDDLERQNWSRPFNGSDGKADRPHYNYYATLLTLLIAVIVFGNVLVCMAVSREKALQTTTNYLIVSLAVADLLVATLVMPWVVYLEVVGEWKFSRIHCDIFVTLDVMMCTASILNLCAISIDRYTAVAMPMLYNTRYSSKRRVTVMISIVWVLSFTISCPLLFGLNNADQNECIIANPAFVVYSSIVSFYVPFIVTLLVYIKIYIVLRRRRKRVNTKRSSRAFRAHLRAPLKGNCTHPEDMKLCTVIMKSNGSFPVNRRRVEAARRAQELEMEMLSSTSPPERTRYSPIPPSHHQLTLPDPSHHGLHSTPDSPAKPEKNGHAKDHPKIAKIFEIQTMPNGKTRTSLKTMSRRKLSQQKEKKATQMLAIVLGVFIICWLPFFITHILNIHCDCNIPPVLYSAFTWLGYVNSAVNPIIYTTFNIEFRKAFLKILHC
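PathHunter beta-arrestin assay in DiscoveRx D2 cells. Compounds were added with an EC20 of dopamine (50 nM final) for 90 min at 37 deg C. Luminescence was read 1 h after detection reagent, with 57 uM dopamine as the EC100 control.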
D2 ag-1 = Beta-Arrestin HTS for Positive Allosteric Modulators of the Human D2 Dopamine Receptor: Agonists; activation, % (test concentration not listed); D(2) dopamine receptor (Homo sapiens), P14416; AID 624465, 2012; 360,000 compounds, 0.084% hits; DiscoveRx PathHunter D2 beta-arrestin, luminescence, 90 min; 100% = 57 uM dopamine signal; in the data active means activation above about 40%; inconclusive means between about 15% and that limit
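Agonist mode: compounds alone added to overnight-plated D2 PathHunter cells for 90 min at 37 C, with 57 uM final dopamine (EC100) defining full response. Beta-arrestin recruitment detected by chemiluminescent reagent, read after 1 h at ambient temperature.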
D2 PAM-2 = HTS Assay for Positive Allosteric Modulators of the Human D2 Dopamine Receptor: Primary Screen for Potentiators; D(2) dopamine receptor (Homo sapiens), P14416; HEK293 T-REx D2, calcium flux, EC20 dopamine potentiation; potentiation, % at 10 µM; 340,000 compounds, 0.34% hits; AID 485347, 2010;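 active means potentiation over 3 SD above the plate norm, cut at about 30% in these data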; further: 0% is about no effect
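Primary screen. Calcium kinetics in induced HEK293 T-REx D2 cells: compound pre-addition 180 s, EC20 dopamine, 180 s more.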
D2 antag = HTS Assay for Allosteric Antagonists of the Human D2 Dopamine Receptor: Primary Screen for Antagonists; D(2) dopamine receptor (Homo sapiens), P14416; HEK293 TREx D2 cells, calcium flux, dopamine EC80; inhibition, % at 10 µM; 340,000 compounds, 2% hits; AID 485344, 2010; in the data active means inhibition above about 30%; inactive means below that, where a call was filed; further: 0% is about no effect
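Dopamine at EC80 is the agonist stimulus; test compounds precede it by 180 s. Calcium flux read kinetically in a force-coupled, inducible HEK293 T-REx D2 cell line.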
D2 ag-2 = HTS Assay for Allosteric Agonists of the Human D2 Dopamine Receptor: Primary Screen for Agonists; 340,000 compounds, 0.53% hits; activation, % at 2 µM; HEK293 T-REx D2 cells, calcium flux agonist mode; AID 485358, 2010; D(2) dopamine receptor (Homo sapiens), P14416;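 active means activation over 3 SD above normal in the single-dose calcium agonist read, cut at about 30% in these data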; further: 0% is about no effect
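HEK293 Trex D2 cells, tetracycline-induced, o/n 30 C 5% CO2; no-wash Ca dye, RT 30–90 min; 10-cycle baseline, 23 nl cpd added, kinetic Ca read 180 s; agonist hits = positive Ca response.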
LDHA block = qHTS assay for inhibitors of human lactate dehydrogenase; L-lactate dehydrogenase A chain (Homo sapiens), P00338; purified LDHA, NADH/diaphorase-resazurin fluorescence; active compounds read low; activity change, % (values are at about 110 or 230 µM); 480,000 compounds, 0.15% hits; AID 1347041, 2019; in the data active means activity change below about -30%; inconclusive means mostly about -25% to -30%;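 further: plate controls were DMSO wells for no effect and wells without enzyme for full effect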
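Enzyme activity of human lactate dehydrogenase 5 (2 nM; 0.06 mM NADH, 0.2 mM pyruvate, 5 min, RT) is measured via a resazurin/diaphorase fluorescence readout of residual NADH.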
D3 ag = qHTS of D3 Dopamine Receptor Agonist: D3 Dopamine Receptor B-arrestin Agonist Confirmatory Assay. shares compounds with D2 ag-2. DiscoveRx D3 beta-arrestin cells, luminescence, 90 min. Potency, µM (top dose mostly 76.9 µM), inactives show at the highest dose activation, hits mostly activators. 2,300 compounds, 4% hits;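 further: potency means the concentration at half of the fitted maximal effect; 100% = dopamine control response; nearly all actives have a fitted effect of over 70% in size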
D2 ag-3 = qHTS of D3 Dopamine Receptor Agonist: D2 Dopamine Receptor B-arrestin Agonist Counterscreen; AID 720507, 2013; Potency, µM (titrated, usually from 76.9 µM), inactives show top-dose activation, most hits filed as activators; DiscoveRx PathHunter D2 beta-arrestin, luminescence, 90 min; response scale: percent relative to full dopamine signal; 2,300 compounds, 5.9% hits; shares compounds with D2 ag-2; further: potency means the concentration at half of the fitted maximal effect; % of control where 0% means no effect; nearly all actives have a fitted effect of over 70% in size
An asterisk follows results filed as active. Most compounds without a hit are left out; they make up all but 2.1% or so of the library. Unless noted, the call rests on the fitted dose curve; in most records, active means well fitted activation curve with a large enough effect; inconclusive means small, poorly fitted or top-dose-only effect; inactive means flat fitted curve, though single readings scatter.

What do the screens show for `O=C(/C=C/c1ccccc1)NCC(=O)N/N=C/c1cccs1`?
D2 PAM-1: -4.2; D2 ag-1: -2.7; D2 PAM-2: -19.2; D2 antag: 3.4; D2 ag-2: 43.1*; LDHA block: -1.6; D3 ag: -8.8%; D2 ag-3: -1.4%

How did CC(C)(O[C@@H]1O[C@H](CO)[C@@H](O)[C@H](O)[C@H]1O)[C@@H]1CC=C(C(=O)O)CC1 do in these assays?
D2 PAM-1: 4.6; D2 ag-1: -2.0; D2 PAM-2: 10.4; D2 antag: -18.4; D2 ag-2: -1.0; LDHA block: -1.4; D3 ag: -3.2%; D2 ag-3: -2.1%

Results for O=C(N/N=C/c1cccnc1)c1cccc(Br)c1 ?
D2 PAM-1: 0.3; D2 ag-1: -4.7; D2 PAM-2: -1.5; D2 antag: 7.7; D2 ag-2: 0.7; LDHA block: -3.2

How did COc1cc(/C=C/c2nc3cc(C)c(C)cc3s2)cc(OC)c1 do in these assays?
LDHA block: 6.2

How did CN(C)S(=O)(=O)c1ccc(NC(=O)/C=C/c2ccccc2Cl)cc1 do in these assays?
D2 PAM-1: -12.6; D2 ag-1: inconclusive; D2 PAM-2: 18.1; D2 antag: 13.1; D2 ag-2: 13.9; LDHA block: 4.6; D3 ag: inconclusive; D2 ag-3: 15.2%

What do the screens show for `CN1CCc2c(sc(NC(=O)Cc3ccccc3)c2C#N)C1`?
D2 PAM-1: 14.0; D2 ag-1: 5.5; D2 PAM-2: -23.0; D2 antag: 69.5*; D2 ag-2: 78.3*; LDHA block: -12.5; D3 ag: 13.0%; D2 ag-3: inconclusive

Results for O=C(COC(=O)c1ccccn1)NC(=O)c1ccccc1 ?
D2 PAM-1: -3.4; D2 ag-1: -7.4; D2 PAM-2: 7.9; D2 antag: -10.5; D2 ag-2: -1.4; LDHA block: -0.6; D3 ag: -4.2%; D2 ag-3: -6.2%

Results for CC(C)CCNC(=O)CSc1nc2ccsc2c(=O)n1Cc1ccccc1 ?
LDHA block: -1.3

Results for COc1cc(CN2CCN(c3ccccc3F)CC2)cc(OC)c1O ?
D2 PAM-1: -1.0; D2 ag-1: inconclusive; D2 PAM-2: -17.7; D2 antag: 69.8*; D2 ag-2: 60.3*; LDHA block: 3.7; D3 ag: inconclusive; D2 ag-3: inconclusive

What do the screens show for `Cc1ccc(CN(C)C(=O)COC(=O)CSc2cc(C)c3ccccc3n2)cc1`?
D2 PAM-1: 2.0; D2 ag-1: -5.2; D2 PAM-2: -4.2; D2 antag: -23.7; D2 ag-2: 0.4; LDHA block: -5.2; D3 ag: -2.8%; D2 ag-3: -0.5%

Results for O=C(NCCc1ccccc1)C1CCN(S(=O)(=O)c2cccc3nsnc23)CC1 ?
D2 PAM-1: -19.5; D2 ag-1: -0.7; D2 PAM-2: 2.1; D2 antag: -14.4; D2 ag-2: -1.3; LDHA block: -6.9

Results for CC(C)Oc1ccccc1-c1cc(C(=O)O)c2ccccc2n1 ?
LDHA block: -3.1

How did Cc1ccc2nc(/C(C#N)=C/c3sccc3C)[nH]c2c1 do in these assays?
LDHA block: 16.5

What do the screens show for `O=C(OCc1cc(-c2ccccc2)no1)c1cc(Cl)c[nH]1`?
LDHA block: -6.0

Results for COc1cc(/C=C(/C#N)C(=O)c2ccccc2)ccc1OC(F)F ?
LDHA block: 7.1

Results for CCN(CCCC(=O)c1ccc(F)cc1)CCc1ccccc1 ?
D2 PAM-1: -23.6; D2 ag-1: 12.8; D2 PAM-2: -22.2; D2 antag: 101.6*; D2 ag-2: 82.9*; LDHA block: -0.3; D3 ag: inconclusive; D2 ag-3: 16.6%

What do the screens show for `O=C(NCc1cccnc1)C(=O)NCC(c1ccco1)N1CCN(c2ccccc2F)CC1` (stereo not drawn)?
D2 PAM-1: 5.9; D2 ag-1: 41.4*; D2 PAM-2: -20.9; D2 antag: -17.6; D2 ag-2: 62.6*; LDHA block: -8.2; D3 ag: -4.0%; D2 ag-3: inconclusive

Results for CCOc1ccc(CNC(=O)c2ccc3c(c2)N(Cc2ccccc2)CCS3)cc1 ?
D2 PAM-2: 0.5; D2 ag-2: -0.4; LDHA block: -15.2

Results for COc1ccc2c(c1)OC[C@H]1[C@H]2N2C(=O)CN(C)C(=O)[C@@]2(C)[C@H]1c1ccccc1 ?
D2 PAM-1: -4.7; D2 ag-1: 0.3; D2 PAM-2: 10.9; D2 antag: -3.4; D2 ag-2: 1.4; LDHA block: 5.4; D3 ag: -5.4%; D2 ag-3: -0.6%

Results for CCOc1ccc(NC(=O)CCN2CCN(c3ccccc3OC)CC2)cc1 ?
D2 PAM-1: -30.6; D2 ag-1: 0.6; D2 PAM-2: -28.0; D2 antag: 61.5*; D2 ag-2: 26.9; LDHA block: -2.9; D3 ag: -7.2%; D2 ag-3: 4.0%

Results for O=C(Nc1cccnc1Oc1ccccc1)c1cc(F)cc(F)c1 ?
LDHA block: 9.0

What do the screens show for `CC1=NN(C(N)=S)C(=O)C1N=Nc1ccccc1C(=O)O` (stereo not drawn)?
D2 PAM-1: -5.3; D2 ag-1: -1.1; LDHA block: 1.5; D3 ag: 0.7%; D2 ag-3: -2.8%
